Test results reported in PubChem BioAssay (Tox21).
Results filed as inconclusive are left out. A call without a number means that no potency is given here. Activity calls are given as the source filed them. The call rests on the fitted dose curve; in most records, active means well fitted activation curve with a large enough effect in the repeat runs; inconclusive means weak or mixed curves; inactive means flat fitted curve, though single readings scatter.

Experiment: A CellTox Green Cytotoxicity Assay to monitor cytotoxicity in HEK293 cells - 16 hour (AID 1224888); further: nearly all actives have a fitted effect of over 35% in size
Details: CellTox Green fluorescence; series mostly up to 76.8 µM
Text: National Center for Advancing Translational Sciences [NCATS]
NIH Chemical Genomics Center [NCGC]
U.S. Environmental Protection Agency [EPA]
National Institutes of Environmental Health Sciences [NIEHS]
National Toxicology Program [NTP]
Cell-based models are critical for drug discovery. Determining the natural cytotoxic effects resulting from test compounds is an essential research activity. A CellTox Green Cytotoxicity Assay to monitor cytotoxicity in real time of continues cell culture during 40 hours of the compound treatment was used to screen Tox21 10K library compounds in Hek293 cells. CellTox Green Cytotoxicity Assay is a nonlytic, homogeneous, biofluorescent method to measure cytotoxicity in cell culture after experimental manipulation. The assay system uses a proprietary asymmetric cyanine dye that is excluded from viable cells but preferentially stains the dead cell's DNA. […] Viable cells produce no appreciable increases in fluorescence. Therefore, the fluorescence signal produced by the binding interaction with dead cell DNA is proportional to cytotoxicity.
The mixture of Hek293 cell suspension and reagents were dispensed at 600cells/6 ul/well in 1536-well tissue culture treated black solid bottom plates using a Multidrop dispenser. After the assay plates were incubated at a 37 C/5% CO2 incubator for 5 hours, 23 nL of compounds dissolved in DMSO, positive and negative controls was transferred to the assay plate by a pintool work station. The plates were incubated at 37 C for 40 hours. The fluorescence intensity were measured at 0h, 8h, 16h, 24h, 32h and 40h time points using ViewLux plate reader during compound treatment.
In the case of CS(=O)(=O)c1ccc(Cl)cc1, the Potency was “inactive”.
For CC(=O)OCc1ccc2c(c1)OCO2, the Potency was “inactive”.
For CC(=O)c1nccs1, the Potency was “inactive”.
With CC(C)(CO)CO the Potency was “inactive”.
In the case of CCCOCC(C)O (stereo not given), the Potency was “inactive”.
With O=c1n(CCCN2CCN(c3cccc(Cl)c3)CC2)nc2ccccn12 the Potency was “inactive”.
For C=C(CC(=O)O)C(=O)O, the Potency was “inactive”.
For CC(=O)OC(C)(C)C1CC=C(C)CC1 (stereo not given), the Potency was “inactive”.
With CCCCCCCC(=O)O the Potency was “inactive”.
With C=CC(=O)NCOCCCC the Potency was “inactive”.
With CC(O)CNCC(C)O (stereo not given) the Potency was “inactive”.
With Cc1ccccc1C=O the Potency was “inactive”.
With O=C1OC(=O)c2c(Cl)c(Cl)c(Cl)c(Cl)c21 the Potency was “inactive”.
With OCC(CO)(CO)CO the Potency was “inactive”.
With CC(=O)CC(=O)N(C)C the Potency was “inactive”.
With COc1cc(NC(=O)CC(C)=O)c(OC)cc1Cl the Potency was “inactive”.
For O=C(Cl)c1ccc(C(=O)Cl)cc1, the Potency was “inactive”.
In the case of C[Si](C)(C)N[Si](C)(C)C, the Potency was “inactive”.
For COc1c2ccoc2cc2oc(=O)ccc12, the Potency was “inactive”.
With CCn1cc(C(=O)O)c(=O)c2cc3c(cc21)OCO3 the Potency was “inactive”.
In the case of CC/C(C)=N/O, the Potency was “inactive”.
For COc1c(Cl)ccc(Cl)c1C(=O)O, the Potency was “inactive”.
With Cc1cc(C)c(O)c(C)c1 the Potency was “inactive”.
In the case of CCN(CC)CCNC(=O)c1ccc(N)cc1, the Potency was “inactive”.
In the case of CC1(C)C(=O)N(Cl)C(=O)N1Cl, the Potency was “inactive”.
In the case of COc1ccccc1[N+](=O)[O-], the Potency was “inactive”.
For O=C1CCCCCCCCCCC1, the Potency was “inactive”.
With CC(C=O)Cc1ccc(C(C)(C)C)cc1 (stereo not given) the Potency was “inactive”.
For c1cnc2c(c1)ccc1cccnc12, the Potency was “inactive”.
For NC1CCCCC1N (stereo not given), the Potency was “inactive”.
In the case of CC(=O)Nc1ccc(CC(=O)O)cc1, the Potency was “inactive”.
With OB(O)O the Potency was “inactive”.
In the case of CCCCCCC(=O)O, the Potency was “inactive”.
In the case of COCN(COC)c1nc(N(COC)COC)nc(N(COC)COC)n1, the Potency was “inactive”.
For C1CCCNCC1, the Potency was “inactive”.
With O=[N+]([O-])c1cc(C(F)(F)F)ccc1Cl the Potency was “inactive”.
For O=C(O)Cc1c[nH]c2ccccc12, the Potency was “inactive”.
With OCC(O)CS (stereo not given) the Potency was “inactive”.
For NCCNCCNCCN, the Potency was “inactive”.
For Cc1cc(CC(=O)O)n(C)c1C(=O)c1ccc(Cl)cc1, the Potency was “inactive”.
